Measles CPE: protection of cells from measles virus. Measles virus-infected cells, CPE protection, absorbance. protection (pct of control), % at 4 µM. hit rate 1.5% among 140,000; in the data active = protection mostly above about 24%, no sharp cut-off; inactive = mostly below about 26%
Arbovirus inh: blocks arbovirus infection; arbovirus infection cell-based antiviral screen; AID 1251; inhibition, % at 10 µM; hit rate 0.37% among 200,000; in the data active = inhibition above about 30%
Cl transport mod: KCC2 (human) Cl- transport modulation; Q9H2X9; KCC2 cells, thallium flux FluoZin-2 fluorescence; B-score of Tl+ flux slope (higher = more flux/activation; lower = inhibition) at 10 µM; hit rate 2.2% among 190,000; AID 1456;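 active = thallium flux slope and its plate-corrected score both differing from the plate sample mean at a set confidence after two filtering rounds, in either direction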;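 note: slope of fluorescence scaled to starting intensity during 10 to 20 s after thallium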
HSV replic up: HSV replication enhancement. HSV replication augmentation in cells, fold increase. AID 1956. hit rate 0.005% among 220,000. maximum fold increase; in the data active = maximum fold increase above about 1.5; inconclusive = no clear call, values can overlap the other calls; tested in PC3 cells
ROMK primary: modulates human ROMK potassium channel activity. P48048. Tet-inducible ROMK, thallium flux fluorescence; actives lie on both sides. B-score at 10 µM. hit rate 2% among 130,000;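 active = signal ratio slope over the read window, or its plate-corrected B-score, at least 3 SD from the plate mean, either direction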;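 note: B-score of the F/F0 ratio slope over 7 to 12 s after thallium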
Target sequence (P48048 whole entry, looked up): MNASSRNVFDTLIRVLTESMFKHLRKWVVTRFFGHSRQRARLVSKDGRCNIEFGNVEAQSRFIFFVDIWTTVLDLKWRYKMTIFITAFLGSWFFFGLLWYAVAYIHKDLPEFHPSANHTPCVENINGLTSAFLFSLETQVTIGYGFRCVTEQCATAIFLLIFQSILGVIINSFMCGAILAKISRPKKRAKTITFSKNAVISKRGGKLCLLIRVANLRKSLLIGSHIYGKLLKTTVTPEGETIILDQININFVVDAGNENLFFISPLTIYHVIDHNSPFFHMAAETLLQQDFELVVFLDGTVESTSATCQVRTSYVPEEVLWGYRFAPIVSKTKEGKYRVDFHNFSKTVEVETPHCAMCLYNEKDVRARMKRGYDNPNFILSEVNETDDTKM
KCC2 sec1: KCC2 (human) modulation, secondary assay. shares compounds with Cl transport mod. HEK293-KCC2, thallium flux, FluoZin2 fluorescence; active compounds read high. normalised thallium flux (F/F0 slope) at 10 µM. hit rate 15% among 3,700;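 active = thallium flux slope above the same plate's solvent-only control mean plus 3 SD; inconclusive = the two replicate wells disagree; inactive = no significant difference from solvent-only control wells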
KCC2 bumet counter: thallium flux despite bumetanide block in KCC2 cells, secondary assay 3. shares compounds with Cl transport mod. HEK293-KCC2 + bumetanide/ouabain, thallium flux FluoZin2; active compounds read high. normalized thallium flux at 10 µM. hit rate 49% among 3,700;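 active = thallium entry rate above the same plate's blocked-transporter control wells by more than 3 SD; inconclusive = the two repeat wells disagree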;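 note: raw slope of fluorescence over initial fluorescence between 10 and 20 s after thallium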
KCC2 sec2: KCC2 (human) modulation, second secondary assay; HEK293-KCC2, thallium flux FluoZin2 fluorescence; actives lie on both sides; F/F0 rise rate, 10–20 s post-thallium; normalized thallium flux at 10 µM; shares compounds with Cl transport mod; AID 1715; hit rate 23% among 3,700;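 active = thallium flux slope more than 3 SD above or below the plate's solvent-only control mean, mostly below; inconclusive = the two repeat wells disagreed; inactive = no significant shift from solvent-only controls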;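 note: raw slope with 0.1% DMSO as baseline and bumetanide as block control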
HEK293 Tl flux: acts in parental HEK cells, KCC2 counter-screen. shares compounds with Cl transport mod. HEK293 parental cells, thallium flux FluoZin2, ouabain; baseline-ratio fluorescence slope, 10–20 s after thallium. thallium flux rate (normalised fluorescence) at 10 µM. hit rate 46% among 3,700. AID 1716;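 active = thallium flux rate significantly above the same plate's solvent-only control wells, beyond their mean plus 3 SD; inconclusive = the two replicate wells gave conflicting results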
KCC2 ouabain: modulates human KCC2 on retest with ouabain | hit rate 48% among 3,700 | HEK293-KCC2, thallium flux FluoZin2 fluorescence; bidirectional: low = inhibitor, high = activator | shares compounds with Cl transport mod | raw Tl+ flux slope (below DMSO = inhibition, above = activation) at 10 µM;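 active = thallium flux slope beyond 3 SD from same-plate DMSO control mean in most replicates, usually higher, sometimes lower; inconclusive = repeat tests gave conflicting results; inactive = no significant difference from controls in most replicates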;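 note: slope of initial-normalized fluorescence between seconds 10 and 20 after thallium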
HEK counter2: acts in parental HEK cells, second KCC2 counter-screen; shares compounds with Cl transport mod; HEK293 parental, thallium flux FluoZin-2 fluorescence slope; thallium flux slope at 10 µM; hit rate 33% among 3,700; AID 1718;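 active = thallium flux slope above the same plate's solvent-control mean plus 3 SD in both duplicate wells; inconclusive = duplicate wells that disagreed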;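 note: run without ouabain in cells lacking the KCC2 cotransporter; slope of fluorescence scaled to its starting value between 10 and 20 s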
An asterisk follows results filed as active; i = inactive; u = inconclusive; x = not tested or not shown. Most compounds without a hit are left out; they make up all but 4% or so of the library.

SMILES	Measles CPE	Arbovirus inh	Cl transport mod	HSV replic up	ROMK primary	KCC2 sec1	KCC2 bumet counter	KCC2 sec2	HEK293 Tl flux	KCC2 ouabain	HEK counter2
Cc1ccc(C)c(NC(=S)N/N=C2\CCc3ccccc32)c1	x	x	24*	i	0.022	0.014*	0.075*	0.034	0.071*	0.043*	0.018*
O=C(NCc1ccco1)C1CC(c2ccccc2C(F)(F)F)=NO1 (centres undefined)	x	x	-0.5	i	x	x	x	x	x	x	x
CCn1c(N2CCC(Cc3ccccc3)CC2)nc2c1c(=O)[nH]c(=O)n2C	24	-6	-3.1*	x	x	0.0078	0.0046	0.032	0.0061*	0.016*	0.011
COC(=O)c1c(NS(=O)(=O)c2ccc3ccccc3c2)sc2c1CCCC2	3	-6	27*	i	2.3	0.0071	0.065*	0.058*	0.057*	0.057*	0.039*
CC(=O)Nc1ccc(SC[C@H](CC(C)C)N2CCN(CC(C)C)CCC2=O)cc1	x	x	0.12	i	x	x	x	x	x	x	x
Cc1ccc(C(C)C)c(OC/C(O)=C(\C#N)c2nc3ccccc3[nH]2)c1	x	x	0.52	i	x	x	x	x	x	x	x
NC(=O)c1ccc(NCCCN2CCOCC2)c([N+](=O)[O-])c1	x	0	0.91	i	0.066	x	x	x	x	x	x
O=C(CSc1nnc(Cc2ccccc2)o1)c1ccccc1	x	-4	-4.4*	i	-0.99	0.0051	u	0.024*	0.0073	u	0.011
O=C(NCCc1ccccc1)C1CCN(C(=O)c2ccc([N+](=O)[O-])cc2)CC1	x	6	0.19	i	-2.6	x	x	x	x	x	x
Fc1ccc(NC(=S)NCc2cccnc2)cc1	x	8	0.065	i	0.29	x	x	x	x	x	x
CCOC(=O)N1CCC(n2c(SCC(=O)NCCc3ccc(S(N)(=O)=O)cc3)nc3ccccc3c2=O)CC1	x	8	0.14	i	-0.29	x	x	x	x	x	x
S=c1[nH]nc(CSCc2ccccc2Cl)n1C1CCCCC1	x	0	27*	i	-0.94	0.0057	0.031*	u	0.029*	0.028*	0.02*
Cn1c(=O)c2c(nc(CN3CCN(C(=O)c4ccco4)CC3)n2Cc2ccccc2)n(C)c1=O	4	6	1.2	i	0.45	x	x	x	x	x	x
CC(=O)Nc1ccc(SC[C@H](CC(C)C)N2CCN(CCc3ccccc3)CCC2=O)cc1	x	x	-3.8*	i	x	0.0096	0.0057	0.033	0.0069	0.019	0.011
O=C(NC(=S)Nc1ccc(CN2CCOCC2)cc1)c1cc2ccccc2o1	x	-4	12*	i	-0.22	0.0065	0.016*	0.032	0.02*	0.029*	0.015*
S=c1[nH]nc(CNc2cccc(Cl)c2)o1	x	0	-5.2*	i	0.8	0.0069	u	0.025*	0.0077	0.014*	0.01
O=C(CN1C(=O)C2CCCCC2C1=O)Nc1nc(-c2ccccn2)cs1 (centres undefined)	14	-32	x	i	-1.2	0.0062	0.007*	0.032	0.0075	0.02	0.011
Cc1ccccc1C(=O)Nc1nnc(-c2ccc(F)cc2)o1	14	-5	7.3*	i	x	0.013*	0.024*	0.034	0.016*	0.029	u
Cc1nc(=S)c2c([nH]1)-c1ccccc1CC21CCCCC1	x	x	77*	i	x	0.02*	0.1*	0.03	0.04*	0.068*	0.011*
O=C(Nc1ccc(Br)cn1)c1cccc2c1-c1ccccc1C2=O	x	-12	-0.24	i	0.84	x	x	x	x	x	x
Cc1ccc(Cl)cc1N1CCN(C(=O)c2cc3c(=O)[nH]c4ccccc4c3n2C)CC1	10	-9	-0.68	i	-1.4	x	x	x	x	x	x
COc1ccc(NC(=O)C(CC(=O)O)C(C)c2ccccc2)cc1 (centres undefined)	x	-3	1.3	i	0.49	x	x	x	x	x	x
CCCCNc1cc(C(=O)O)cc(S(N)(=O)=O)c1Oc1ccccc1	8	1	-6.4*	i	x	0.0063	0.0046	0.023*	0.0064	0.013*	0.0094
O=C(c1ccc(COc2ccccc2Br)o1)N1CCCCCC1	18	-1	x	i	-2.6	0.0055	0.0033*	u	0.0063*	0.016*	u
O=C(CSc1nc(-c2ccco2)cc(C(F)(F)F)n1)NCCN1CCOCC1	x	9	1.5	i	0.46	x	x	x	x	x	x
SMILES	Measles CPE	Arbovirus inh	Cl transport mod	HSV replic up	ROMK primary	KCC2 sec1	KCC2 bumet counter	KCC2 sec2	HEK293 Tl flux	KCC2 ouabain	HEK counter2
COc1ccc(-c2oc3ccccc3c(=O)c2OC(=O)c2ccc(C)cc2)cc1	5	-9	0.97	i	x	x	x	x	x	x	x
Fc1ccc(/C=N/NC(=S)Nc2cccnc2)cc1	x	7	1.6	i	0.079	x	x	x	x	x	x
O=C(O)c1ccccc1Cc1nc2cc(Cl)ccc2c(=O)[nH]1	x	10	-2.2	i	0.43	x	x	x	x	x	x
c1ccc(-c2nc(C3CCCCC3)no2)cc1	22	-3	x	i	1.1	x	x	x	x	x	x
Nn1cc(-c2ccccc2)nc1SCC(=O)N1CCN(S(=O)(=O)c2ccc3ccccc3c2)CC1	23	4	-0.65	i	-0.21	x	x	x	x	x	x
O=c1cc(-c2ccccc2)nc2c(-c3ccccc3)c(C(F)(F)F)[nH]n12	x	x	3.8*	i	x	0.0099	0.014*	0.033	0.011*	0.022	0.0091
Cc1ccsc1/C=N/NC(=O)C1CC(=O)N(c2ccccc2)C1 (centres undefined)	14	-6	-0.076	i	x	x	x	x	x	x	x
Cc1cnc(NC(=O)CSc2nc3ccccc3s2)s1	8	0	-1.2	i	x	x	x	x	x	x	x
Cc1ccc(Cn2c(=S)[nH]c3ccc(N4CCOCC4)cc3c2=O)o1	7	13	14*	i	x	0.011	0.0098*	0.036	u	0.024	0.012
Cc1ccc(-c2cc(Cc3ccccn3)c(=O)[nH]n2)cc1	x	x	-1.8	i	0.0033	0.012	0.0086*	0.032	0.0071	0.021	0.011
Cc1ccc(OCc2n[nH]c(=S)n2C2CCCCC2)cc1	28	-11	13*	i	1.2	u	0.043*	0.045*	0.026*	0.042*	0.03*
Cc1cc(=O)n(-c2ccc(Cl)cc2)c(=O)[nH]1	x	14	0.27	i	0.72	x	x	x	x	x	x
Cc1c(NC(=O)/C(C#N)=C\c2cccs2)c(=O)n(-c2ccccc2)n1C	15	-5	0.11	i	x	x	x	x	x	x	x

High-throughput results: PubChem, several laboratories
